Tests used:
Assay in all cases: DAPPL (digital affinity profiling via proximity ligation, sequencing); 10 mM Tris-HCl pH 7.5, 50 mM NaCl, 1 mM DTT, 4% glycerol, room temperature, 30 min; GST-TFs on glutathione beads, 16-mer random dsDNA library, 0.1% formaldehyde crosslink after washing; high values mean tight binding
Details in all cases: protein: recombinant; tags: N-terminal GST; dsDNA, one strand shown
[1] = molecular target: T1, FEV (Homo sapiens, UniProt Q99581 1-238)
T1 sequence: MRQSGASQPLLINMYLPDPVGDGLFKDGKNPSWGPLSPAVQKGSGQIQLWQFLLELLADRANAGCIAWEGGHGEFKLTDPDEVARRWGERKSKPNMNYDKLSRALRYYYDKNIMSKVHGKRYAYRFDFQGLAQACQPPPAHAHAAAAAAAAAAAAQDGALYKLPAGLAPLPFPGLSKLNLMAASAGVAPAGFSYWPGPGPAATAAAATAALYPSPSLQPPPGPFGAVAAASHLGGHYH
Outline: (§1)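 Yeast served to express human transcription factors as GST fusions, which were then captured on glutathione beads and labelled with DNA barcodes. Pooled with a tag-only sample, they were incubated with 200 nmole of a 16-mer random double-stranded DNA library for 30 min at room temperature in Tris/NaCl/DTT/glycerol buffer, washed, crosslinked with 0.1% formaldehyde, ligated by proximity, amplified by PCR and sequenced. Dividing each hexamer's read frequency for a factor by its frequency for the tag-only sample gives the binding signal.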

[2] = molecular target: ETV5 (Homo sapiens, UniProt P41161 1-510)
Sequence of ETV5 (P41161 whole entry): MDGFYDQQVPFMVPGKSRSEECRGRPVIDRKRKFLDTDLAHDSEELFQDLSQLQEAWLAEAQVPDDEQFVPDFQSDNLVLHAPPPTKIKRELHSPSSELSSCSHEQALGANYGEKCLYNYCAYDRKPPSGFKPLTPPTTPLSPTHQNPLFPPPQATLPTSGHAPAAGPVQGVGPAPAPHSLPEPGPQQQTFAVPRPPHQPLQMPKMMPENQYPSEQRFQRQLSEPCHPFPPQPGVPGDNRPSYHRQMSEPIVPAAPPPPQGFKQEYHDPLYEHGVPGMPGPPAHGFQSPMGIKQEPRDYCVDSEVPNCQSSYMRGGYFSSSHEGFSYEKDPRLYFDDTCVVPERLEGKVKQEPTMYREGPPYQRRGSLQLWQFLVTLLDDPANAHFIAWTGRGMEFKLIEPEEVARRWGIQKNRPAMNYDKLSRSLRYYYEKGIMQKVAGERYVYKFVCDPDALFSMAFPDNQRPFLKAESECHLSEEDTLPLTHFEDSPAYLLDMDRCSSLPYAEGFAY
Outline: as §1

[3] = molecular target: T2, SPIC (Homo sapiens, UniProt Q8N5J4 1-248)
T2 sequence: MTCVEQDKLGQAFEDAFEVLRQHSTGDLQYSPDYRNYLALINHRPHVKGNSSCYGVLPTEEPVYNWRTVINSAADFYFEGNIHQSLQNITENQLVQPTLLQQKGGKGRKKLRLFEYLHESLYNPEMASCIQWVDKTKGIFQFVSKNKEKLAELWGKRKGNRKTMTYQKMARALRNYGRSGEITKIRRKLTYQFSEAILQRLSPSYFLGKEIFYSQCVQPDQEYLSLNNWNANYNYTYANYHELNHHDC
Outline: as §1

[4] = molecular target: ELF4 (Homo sapiens, UniProt Q99607 1-663)
Sequence of ELF4 (Q99607 whole entry): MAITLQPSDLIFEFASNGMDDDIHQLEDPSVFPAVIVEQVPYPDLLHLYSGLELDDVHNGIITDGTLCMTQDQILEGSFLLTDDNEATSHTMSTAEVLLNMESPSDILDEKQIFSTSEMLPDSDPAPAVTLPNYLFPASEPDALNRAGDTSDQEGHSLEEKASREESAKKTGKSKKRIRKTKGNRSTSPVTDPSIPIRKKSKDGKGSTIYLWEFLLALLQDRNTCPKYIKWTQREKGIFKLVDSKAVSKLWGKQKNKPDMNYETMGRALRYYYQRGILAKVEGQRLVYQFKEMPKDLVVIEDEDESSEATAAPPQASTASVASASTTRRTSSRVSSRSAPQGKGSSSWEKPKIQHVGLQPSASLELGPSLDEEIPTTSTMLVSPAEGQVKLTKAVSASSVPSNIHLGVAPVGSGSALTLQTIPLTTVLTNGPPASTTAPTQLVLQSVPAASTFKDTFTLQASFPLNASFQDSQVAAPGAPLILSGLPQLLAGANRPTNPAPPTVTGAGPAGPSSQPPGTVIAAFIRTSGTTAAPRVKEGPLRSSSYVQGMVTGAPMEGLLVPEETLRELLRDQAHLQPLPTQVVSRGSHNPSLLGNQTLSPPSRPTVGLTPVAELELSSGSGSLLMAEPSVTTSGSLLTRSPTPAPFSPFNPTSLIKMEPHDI
Outline: as §1

[5] = molecular target: T3, ELK4 (Homo sapiens, UniProt P28324-2 1-405)
T3 sequence: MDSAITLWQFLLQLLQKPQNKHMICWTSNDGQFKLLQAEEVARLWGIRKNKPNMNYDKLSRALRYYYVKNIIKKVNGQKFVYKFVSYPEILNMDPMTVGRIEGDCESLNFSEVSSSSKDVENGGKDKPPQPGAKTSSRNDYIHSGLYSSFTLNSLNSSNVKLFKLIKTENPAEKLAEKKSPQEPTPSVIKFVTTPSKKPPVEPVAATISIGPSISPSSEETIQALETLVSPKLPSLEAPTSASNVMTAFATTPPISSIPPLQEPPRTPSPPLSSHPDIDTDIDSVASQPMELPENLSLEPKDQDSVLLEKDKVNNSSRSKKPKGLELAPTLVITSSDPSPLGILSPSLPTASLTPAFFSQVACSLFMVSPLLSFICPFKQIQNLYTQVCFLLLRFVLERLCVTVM
Outline: as §1

[6] = molecular target: T4, ETV2 (Homo sapiens, UniProt O00321 1-342)
T4 sequence: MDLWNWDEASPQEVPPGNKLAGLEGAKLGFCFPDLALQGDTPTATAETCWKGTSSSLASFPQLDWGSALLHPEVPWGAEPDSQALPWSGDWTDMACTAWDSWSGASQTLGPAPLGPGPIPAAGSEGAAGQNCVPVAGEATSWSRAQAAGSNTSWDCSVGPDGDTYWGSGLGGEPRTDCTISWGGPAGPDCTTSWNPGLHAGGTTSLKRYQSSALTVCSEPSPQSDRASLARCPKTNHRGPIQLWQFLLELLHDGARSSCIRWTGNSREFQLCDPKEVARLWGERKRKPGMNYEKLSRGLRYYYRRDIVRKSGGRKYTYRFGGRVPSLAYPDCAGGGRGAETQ
Outline: as §1

[7] = molecular target: ETV1 (Homo sapiens, UniProt P50549 1-477)
Sequence of ETV1 (P50549 whole entry): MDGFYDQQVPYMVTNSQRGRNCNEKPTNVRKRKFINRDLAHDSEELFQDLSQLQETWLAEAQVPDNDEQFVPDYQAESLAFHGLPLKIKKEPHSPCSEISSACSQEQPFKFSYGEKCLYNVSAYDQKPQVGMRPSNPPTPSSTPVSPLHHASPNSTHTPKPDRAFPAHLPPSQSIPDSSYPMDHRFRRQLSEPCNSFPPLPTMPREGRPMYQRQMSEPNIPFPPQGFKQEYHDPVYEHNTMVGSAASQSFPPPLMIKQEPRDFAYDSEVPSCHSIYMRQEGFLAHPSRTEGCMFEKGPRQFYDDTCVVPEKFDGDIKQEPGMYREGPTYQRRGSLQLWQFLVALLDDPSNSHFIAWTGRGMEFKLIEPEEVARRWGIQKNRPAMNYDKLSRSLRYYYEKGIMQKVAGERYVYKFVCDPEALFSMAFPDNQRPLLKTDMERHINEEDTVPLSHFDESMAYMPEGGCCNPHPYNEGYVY
Outline: as §1

[8] = molecular target: T5, ERF (Homo sapiens, UniProt P50548 1-548)
T5 sequence: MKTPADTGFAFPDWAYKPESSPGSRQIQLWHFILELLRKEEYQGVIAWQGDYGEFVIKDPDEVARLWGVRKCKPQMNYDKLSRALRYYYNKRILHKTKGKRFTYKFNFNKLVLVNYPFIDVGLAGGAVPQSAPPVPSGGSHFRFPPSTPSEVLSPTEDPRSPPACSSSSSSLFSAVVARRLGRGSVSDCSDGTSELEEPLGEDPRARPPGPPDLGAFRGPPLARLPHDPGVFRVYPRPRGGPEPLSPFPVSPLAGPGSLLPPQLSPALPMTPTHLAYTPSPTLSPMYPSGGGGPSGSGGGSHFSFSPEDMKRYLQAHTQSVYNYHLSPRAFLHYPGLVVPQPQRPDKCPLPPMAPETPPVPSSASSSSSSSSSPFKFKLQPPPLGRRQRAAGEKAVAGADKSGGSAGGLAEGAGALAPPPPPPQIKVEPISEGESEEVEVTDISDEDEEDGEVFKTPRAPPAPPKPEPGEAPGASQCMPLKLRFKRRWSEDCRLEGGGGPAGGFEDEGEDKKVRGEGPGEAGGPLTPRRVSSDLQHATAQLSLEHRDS
Outline: as §1

[9] = molecular target: T6, ETV3L (Homo sapiens, UniProt Q6ZN32 1-361)
T6 sequence: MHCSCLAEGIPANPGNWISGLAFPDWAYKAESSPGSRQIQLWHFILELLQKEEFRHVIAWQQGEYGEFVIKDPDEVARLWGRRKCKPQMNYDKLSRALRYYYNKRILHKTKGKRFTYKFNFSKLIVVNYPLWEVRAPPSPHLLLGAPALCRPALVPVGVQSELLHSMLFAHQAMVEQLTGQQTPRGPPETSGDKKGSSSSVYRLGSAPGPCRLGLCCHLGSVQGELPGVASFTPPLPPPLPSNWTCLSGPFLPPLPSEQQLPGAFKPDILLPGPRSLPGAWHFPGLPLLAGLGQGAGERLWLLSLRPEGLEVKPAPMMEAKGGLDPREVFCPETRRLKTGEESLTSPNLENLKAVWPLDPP
Outline: as §1

[10] = molecular target: T7, ETS2 (Homo sapiens, UniProt P15036 1-469)
T7 sequence: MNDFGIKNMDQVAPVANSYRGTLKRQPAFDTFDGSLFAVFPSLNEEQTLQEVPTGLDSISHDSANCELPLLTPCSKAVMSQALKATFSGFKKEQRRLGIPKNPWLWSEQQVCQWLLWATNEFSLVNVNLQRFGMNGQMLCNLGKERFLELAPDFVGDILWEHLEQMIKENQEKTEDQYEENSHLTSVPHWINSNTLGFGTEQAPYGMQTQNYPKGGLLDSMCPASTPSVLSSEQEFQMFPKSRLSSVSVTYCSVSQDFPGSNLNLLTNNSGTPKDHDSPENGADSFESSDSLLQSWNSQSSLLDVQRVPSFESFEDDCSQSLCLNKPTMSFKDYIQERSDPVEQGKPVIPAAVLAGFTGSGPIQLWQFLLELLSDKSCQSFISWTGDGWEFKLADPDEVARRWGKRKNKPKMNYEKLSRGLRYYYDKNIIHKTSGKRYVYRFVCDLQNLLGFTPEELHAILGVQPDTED
Outline: as §1

[11] = molecular target: T8, ETV7 (Homo sapiens, UniProt Q9Y603 1-341)
T8 sequence: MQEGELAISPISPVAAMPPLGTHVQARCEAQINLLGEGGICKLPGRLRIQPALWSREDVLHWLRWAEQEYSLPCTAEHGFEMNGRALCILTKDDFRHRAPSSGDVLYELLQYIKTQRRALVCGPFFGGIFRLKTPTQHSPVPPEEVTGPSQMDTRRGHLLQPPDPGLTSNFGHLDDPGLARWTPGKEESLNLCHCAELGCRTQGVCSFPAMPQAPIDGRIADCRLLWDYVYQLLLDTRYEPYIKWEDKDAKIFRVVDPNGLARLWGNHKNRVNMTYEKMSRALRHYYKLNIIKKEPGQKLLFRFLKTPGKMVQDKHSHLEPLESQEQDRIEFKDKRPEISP
Outline: as §1

[12] = molecular target: T9, ELF5 (Homo sapiens, UniProt Q9UKW6-2 1-255)
T9 sequence: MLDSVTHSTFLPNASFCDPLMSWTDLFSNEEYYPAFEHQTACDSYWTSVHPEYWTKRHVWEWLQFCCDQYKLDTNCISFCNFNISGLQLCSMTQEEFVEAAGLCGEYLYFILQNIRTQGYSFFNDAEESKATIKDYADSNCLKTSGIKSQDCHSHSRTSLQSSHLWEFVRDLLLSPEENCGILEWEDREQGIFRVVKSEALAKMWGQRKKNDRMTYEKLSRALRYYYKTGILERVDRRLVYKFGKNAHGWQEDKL
Outline: as §1

[13] = molecular target: T10, ETV3 (Homo sapiens, UniProt P41162-2 1-143)
T10 sequence: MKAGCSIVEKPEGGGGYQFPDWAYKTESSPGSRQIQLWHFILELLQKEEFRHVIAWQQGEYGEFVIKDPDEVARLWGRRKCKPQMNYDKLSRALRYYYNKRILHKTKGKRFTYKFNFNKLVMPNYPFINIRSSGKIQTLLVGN
Outline: as §1

[14] = molecular target: T11, ELF3 (Homo sapiens, UniProt P78545 1-371)
T11 sequence: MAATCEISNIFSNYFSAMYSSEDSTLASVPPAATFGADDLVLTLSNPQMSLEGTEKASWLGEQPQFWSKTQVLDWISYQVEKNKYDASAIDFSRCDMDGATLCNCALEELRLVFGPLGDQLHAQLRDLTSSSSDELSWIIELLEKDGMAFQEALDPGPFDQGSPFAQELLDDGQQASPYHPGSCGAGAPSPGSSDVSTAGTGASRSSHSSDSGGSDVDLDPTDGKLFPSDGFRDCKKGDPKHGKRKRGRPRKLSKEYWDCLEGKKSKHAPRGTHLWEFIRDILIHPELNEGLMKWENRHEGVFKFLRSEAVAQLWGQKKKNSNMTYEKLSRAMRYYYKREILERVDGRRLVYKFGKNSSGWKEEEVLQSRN
Outline: as §1

[15] = molecular target: T12, SPDEF (Homo sapiens, UniProt O95238 1-335)
T12 sequence: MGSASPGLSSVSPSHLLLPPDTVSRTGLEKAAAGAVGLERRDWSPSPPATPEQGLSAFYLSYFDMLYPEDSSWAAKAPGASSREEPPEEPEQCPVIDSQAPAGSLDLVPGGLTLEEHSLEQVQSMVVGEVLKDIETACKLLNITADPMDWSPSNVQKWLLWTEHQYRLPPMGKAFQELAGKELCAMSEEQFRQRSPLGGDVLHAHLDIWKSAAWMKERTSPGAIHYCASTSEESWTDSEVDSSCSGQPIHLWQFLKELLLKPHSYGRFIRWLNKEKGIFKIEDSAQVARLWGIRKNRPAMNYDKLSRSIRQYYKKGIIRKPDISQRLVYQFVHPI
Outline: as §1

[16] = molecular target: ETV6 (Homo sapiens, UniProt P41212 1-452)
Sequence of ETV6 (P41212 whole entry): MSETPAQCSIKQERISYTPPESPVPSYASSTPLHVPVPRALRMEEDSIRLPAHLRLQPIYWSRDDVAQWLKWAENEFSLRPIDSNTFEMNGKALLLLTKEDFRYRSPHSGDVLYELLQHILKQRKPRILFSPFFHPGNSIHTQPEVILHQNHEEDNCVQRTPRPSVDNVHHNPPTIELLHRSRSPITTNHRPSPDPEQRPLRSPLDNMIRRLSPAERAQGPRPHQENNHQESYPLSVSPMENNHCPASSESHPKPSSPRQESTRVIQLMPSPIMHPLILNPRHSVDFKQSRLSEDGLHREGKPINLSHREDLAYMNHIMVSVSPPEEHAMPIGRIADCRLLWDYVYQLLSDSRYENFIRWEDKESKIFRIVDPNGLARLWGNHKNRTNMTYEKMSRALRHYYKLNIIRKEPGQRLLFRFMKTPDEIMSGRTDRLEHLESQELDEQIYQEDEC
Outline: as §1

Sequence | binding signal [1] | binding signal [2] | binding signal [3] | binding signal [4] | binding signal [5] | binding signal [6] | binding signal [7] | binding signal [8] | binding signal [9] | binding signal [10] | binding signal [11] | binding signal [12] | binding signal [13] | binding signal [14] | binding signal [15] | binding signal [16]
GTTTGG | 1.06 fold enrichment (6-mer frequency, TF over GST control) | 1.03 fold enrichment (6-mer frequency, TF over GST control) | 1.24 fold enrichment (6-mer frequency, TF over GST control) | 1.03 fold enrichment (6-mer frequency, TF over GST control) | 1.08 fold enrichment (6-mer frequency, TF over GST control) | 1.06 fold enrichment (6-mer frequency, TF over GST control) | 1.07 fold enrichment (6-mer frequency, TF over GST control) | 1.11 fold enrichment (6-mer frequency, TF over GST control) | 1.09 fold enrichment (6-mer frequency, TF over GST control) | 1.07 fold enrichment (6-mer frequency, TF over GST control) | 1.12 fold enrichment (6-mer frequency, TF over GST control) | 1.1 fold enrichment (6-mer frequency, TF over GST control) | 1.1 fold enrichment (6-mer frequency, TF over GST control) | – | – | –
GATATG | 1.08 fold enrichment (6-mer frequency, TF over GST control) | 1.1 fold enrichment (6-mer frequency, TF over GST control) | 1.23 fold enrichment (6-mer frequency, TF over GST control) | 1.11 fold enrichment (6-mer frequency, TF over GST control) | 1.07 fold enrichment (6-mer frequency, TF over GST control) | – | 1.03 fold enrichment (6-mer frequency, TF over GST control) | 1.09 fold enrichment (6-mer frequency, TF over GST control) | 1.08 fold enrichment (6-mer frequency, TF over GST control) | 1.18 fold enrichment (6-mer frequency, TF over GST control) | 1.07 fold enrichment (6-mer frequency, TF over GST control) | 1.14 fold enrichment (6-mer frequency, TF over GST control) | 1.12 fold enrichment (6-mer frequency, TF over GST control) | 1.08 fold enrichment (6-mer frequency, TF over GST control) | 1.24 fold enrichment (6-mer frequency, TF over GST control) | 1.04 fold enrichment (6-mer frequency, TF over GST control)
GTACTC | 1.11 fold enrichment (6-mer frequency, TF over GST control) | 1.19 fold enrichment (6-mer frequency, TF over GST control) | 1.06 fold enrichment (6-mer frequency, TF over GST control) | 1.12 fold enrichment (6-mer frequency, TF over GST control) | 1.03 fold enrichment (6-mer frequency, TF over GST control) | – | 1.1 fold enrichment (6-mer frequency, TF over GST control) | 1.06 fold enrichment (6-mer frequency, TF over GST control) | 1.15 fold enrichment (6-mer frequency, TF over GST control) | 1.13 fold enrichment (6-mer frequency, TF over GST control) | 1 fold enrichment (6-mer frequency, TF over GST control) | 1.12 fold enrichment (6-mer frequency, TF over GST control) | 1.11 fold enrichment (6-mer frequency, TF over GST control) | 1.07 fold enrichment (6-mer frequency, TF over GST control) | 1.02 fold enrichment (6-mer frequency, TF over GST control) | 1.14 fold enrichment (6-mer frequency, TF over GST control)
